# The source made the active and inactive calls.
# Key:
# [1] = small molecules captured by biotinylated probe aFSTL3 – biochemical, small-molecule microarray, fluorescence 635/667, stem cell growth factor project, primary screen (AID 1064); conditions: higher = more signal;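 note: measures binding of the biotinylated anti-FSTL3 antibody to printed compounds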
# [2] = binders from COS7 lysate, DM2A8 probe, primary screen, torsin A project, cell lysate, small-molecule microarray, fluorescence 635/667 (AID 1065); conditions: higher = more signal, COS7 lysate expressing mutant human TOR1A
# [3] = small molecules captured by biotinylated probe aFGF2 – biochemical, small-molecule microarray, fluorescence 635/667, stem cell growth factor project, primary screen (AID 1067); conditions: higher = more signal;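 note: measures binding of biotinylated aFGF2 protein to printed compounds on slides; z-score merges feature fluorescence and signal-to-noise across triplicate slides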
# [4] = small molecules captured by biotinylated probe aFGF10 – biochemical, small-molecule microarray, fluorescence 635/667, stem cell growth factor project, primary screen (AID 1071); conditions: higher = more signal;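 note: score merges 667 nm spot intensity and signal to noise from triplicate slides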
# [5] = biological target: Neurogenic locus notch homolog protein 2 (Homo sapiens) (UniProt Q04721); assay: small molecules binding Notch2 protein – biochemical, small-molecule microarray, 635 nm fluorescence, stem cell growth factors, primary screen (AID 1073); conditions: higher = more signal
# [6] = biological target: Pro-neuregulin-1, membrane-bound isoform (Homo sapiens) (UniProt Q02297); assay: small molecules binding neuregulin-1 protein – biochemical, small-molecule microarray, fluorescence 635/667, psychiatric disease protein project, primary screen (AID 1075); conditions: NRG1 binding, 635 nm fluorescence, higher = more signal;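 note: score combines 667 nm spot fluorescence with signal to noise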
# Sequence of Pro-neuregulin-1, membrane-bound isoform (Homo sapiens) (Q02297 whole entry, looked up, the tested form may be a part, canonical isoform): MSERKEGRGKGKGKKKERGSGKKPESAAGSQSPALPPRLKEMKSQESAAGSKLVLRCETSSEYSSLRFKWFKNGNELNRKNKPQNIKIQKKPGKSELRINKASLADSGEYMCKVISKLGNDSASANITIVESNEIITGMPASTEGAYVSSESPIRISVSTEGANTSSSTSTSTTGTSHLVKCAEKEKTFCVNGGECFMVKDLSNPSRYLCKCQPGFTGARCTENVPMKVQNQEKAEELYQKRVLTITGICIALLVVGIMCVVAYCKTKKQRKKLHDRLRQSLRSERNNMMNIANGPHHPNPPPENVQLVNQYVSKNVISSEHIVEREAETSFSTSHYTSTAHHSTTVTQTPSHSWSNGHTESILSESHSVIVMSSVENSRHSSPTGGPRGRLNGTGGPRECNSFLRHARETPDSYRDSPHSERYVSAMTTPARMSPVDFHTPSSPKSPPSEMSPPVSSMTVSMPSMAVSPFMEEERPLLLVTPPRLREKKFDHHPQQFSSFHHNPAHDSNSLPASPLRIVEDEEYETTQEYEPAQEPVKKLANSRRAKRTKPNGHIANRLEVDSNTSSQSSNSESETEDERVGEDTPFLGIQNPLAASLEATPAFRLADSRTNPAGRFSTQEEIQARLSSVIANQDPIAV
# [7] = tested on: Neuregulin-1 EGF-like domain; assay: small molecules binding NRG1 EGF domain – biochemical, small-molecule microarray, 635 nm fluorescence, primary screen (AID 1081); conditions: higher = more signal;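 note: binding of the protein to compounds printed on small-molecule microarray slides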
# [8] = FRG1 expression reporter modulators in myotubes – cell-based, C2C12 myotubes, firefly/Renilla luciferase, luminescence, FRG1 inhibition for FSHD, primary screen (AID 1084); conditions: FRG1 promoter luciferase, higher = more signal, called active from +8 up or from −8 down
# [9] = small molecules captured by biotinylated probe aFST – biochemical, small-molecule microarray, fluorescence 635/667, stem cell growth factor project, primary screen (AID 1086); conditions: higher = more signal;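 note: score merges 667 nm fluorescence with signal-to-noise of each printed compound spot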
# [10] = binders of probe aHhip on microarray, primary screen, stem cell growth factor project, biochemical, small-molecule microarray, fluorescence 635/667 (AID 1087); conditions: higher = more signal;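 note: score merges spot fluorescence at 667nm with spot signal to noise ratio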
# [11] = tested on: PRMT1 (protein arginine N-methyltransferase 1); assay: small molecules binding arginine methyltransferase PRMT1 – biochemical, small-molecule microarray, 635 nm fluorescence, primary screen (AID 1088); conditions: higher = more signal;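 note: binding of Prmt1 protein to compounds spotted on small-molecule microarray slides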
# [12] = growth effects on S. cerevisiae YJM789 – YJM789 clinical isolate, OD600, 24 h, basal, primary screen (AID 1089); conditions: higher = more signal, called active from +8 up or from −8 down;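 note: growth of clinical yeast isolate S. cerevisiae YJM 789 seeded 1000 cells per well; test concentration not given here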
# [13] = S. pombe growth modifiers, basal conditions – strain 972, OD600, 24 h, no modulator, primary screen (AID 1090);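 note: basal condition with compound alone and no growth modifier present; test concentration not given here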; conditions: S. pombe 972 growth, higher = more signal, called active from +8 up or from −8 down
# [14] = budding yeast growth modifiers under rapamycin – strain BY4716, OD600, 96 h, primary screen (AID 1091); note: test concentration not given here; conditions: S. cerevisiae BY4716 + rapamycin, higher = more signal, called active from +8 up or from −8 down
# [15] = biological target: Torsin-1A-interacting protein 2 (Homo sapiens) (UniProt Q8NFQ8); assay: small molecules binding lysate-expressed LULL1 – cell lysate, human LULL1 lysate, 635/667 nm fluorescence, primary screen (AID 1092); conditions: small-molecule microarray, hLULL1 lysate binding, 635 nm fluorescence; higher = more signal;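 note: probe is lysate of COS7 cells overexpressing human LULL1; score merges per-feature 667 nm fluorescence with signal-to-noise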
# Sequence of Torsin-1A-interacting protein 2 (Homo sapiens) (Q8NFQ8 whole entry, looked up): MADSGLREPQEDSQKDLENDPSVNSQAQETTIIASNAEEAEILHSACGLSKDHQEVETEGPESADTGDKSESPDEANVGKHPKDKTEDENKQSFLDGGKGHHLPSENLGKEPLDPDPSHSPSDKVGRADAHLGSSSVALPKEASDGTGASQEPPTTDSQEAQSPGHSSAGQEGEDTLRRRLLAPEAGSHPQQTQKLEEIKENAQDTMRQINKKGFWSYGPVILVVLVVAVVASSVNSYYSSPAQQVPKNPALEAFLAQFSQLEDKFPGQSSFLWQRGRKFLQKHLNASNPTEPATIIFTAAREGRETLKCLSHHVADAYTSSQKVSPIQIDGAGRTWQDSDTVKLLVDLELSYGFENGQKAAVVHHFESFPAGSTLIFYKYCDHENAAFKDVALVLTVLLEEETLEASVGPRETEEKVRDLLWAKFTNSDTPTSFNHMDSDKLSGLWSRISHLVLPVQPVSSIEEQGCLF
# [16] = optical density change of DRC41 E. coli – strain DRC41, OD650, 24 h, E. coli filamentation project, primary screen (AID 1093);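 note: MC1000 strain lacking acrAB efflux and sulA so SOS filamentation is blocked; test concentration not given here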; conditions: E. coli DRC41 growth, higher = more signal, called active from +8 up or from −8 down
# [17] = probe aLefty2 binding to arrayed compounds – biochemical, biotinylated probe, 635/667 nm fluorescence, primary screen (AID 1094); conditions: small-molecule microarray, higher = more signal;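 note: score merges spot fluorescence near 667 nm with spot signal-to-noise ratio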
# [18] = tested on: Noggin (protein binding on small-molecule microarray); assay: small molecules binding Noggin protein – biochemical, 635/667 nm fluorescence, primary screen (AID 1095); conditions: 635 nm fluorescence, higher = more signal;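 note: score merges 667 nm feature fluorescence with signal to noise over triplicate slides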
# [19] = biological target: Neurogenic locus notch homolog protein 3 (Homo sapiens) (UniProt Q9UM47); assay: small molecules binding NOTCH3 protein – biochemical, 635/667 nm fluorescence, primary screen (AID 1096); conditions: small-molecule microarray, 635 nm fluorescence, higher = more signal
# Sequence of Neurogenic locus notch homolog protein 3 (Homo sapiens) (Q9UM47 whole entry, looked up): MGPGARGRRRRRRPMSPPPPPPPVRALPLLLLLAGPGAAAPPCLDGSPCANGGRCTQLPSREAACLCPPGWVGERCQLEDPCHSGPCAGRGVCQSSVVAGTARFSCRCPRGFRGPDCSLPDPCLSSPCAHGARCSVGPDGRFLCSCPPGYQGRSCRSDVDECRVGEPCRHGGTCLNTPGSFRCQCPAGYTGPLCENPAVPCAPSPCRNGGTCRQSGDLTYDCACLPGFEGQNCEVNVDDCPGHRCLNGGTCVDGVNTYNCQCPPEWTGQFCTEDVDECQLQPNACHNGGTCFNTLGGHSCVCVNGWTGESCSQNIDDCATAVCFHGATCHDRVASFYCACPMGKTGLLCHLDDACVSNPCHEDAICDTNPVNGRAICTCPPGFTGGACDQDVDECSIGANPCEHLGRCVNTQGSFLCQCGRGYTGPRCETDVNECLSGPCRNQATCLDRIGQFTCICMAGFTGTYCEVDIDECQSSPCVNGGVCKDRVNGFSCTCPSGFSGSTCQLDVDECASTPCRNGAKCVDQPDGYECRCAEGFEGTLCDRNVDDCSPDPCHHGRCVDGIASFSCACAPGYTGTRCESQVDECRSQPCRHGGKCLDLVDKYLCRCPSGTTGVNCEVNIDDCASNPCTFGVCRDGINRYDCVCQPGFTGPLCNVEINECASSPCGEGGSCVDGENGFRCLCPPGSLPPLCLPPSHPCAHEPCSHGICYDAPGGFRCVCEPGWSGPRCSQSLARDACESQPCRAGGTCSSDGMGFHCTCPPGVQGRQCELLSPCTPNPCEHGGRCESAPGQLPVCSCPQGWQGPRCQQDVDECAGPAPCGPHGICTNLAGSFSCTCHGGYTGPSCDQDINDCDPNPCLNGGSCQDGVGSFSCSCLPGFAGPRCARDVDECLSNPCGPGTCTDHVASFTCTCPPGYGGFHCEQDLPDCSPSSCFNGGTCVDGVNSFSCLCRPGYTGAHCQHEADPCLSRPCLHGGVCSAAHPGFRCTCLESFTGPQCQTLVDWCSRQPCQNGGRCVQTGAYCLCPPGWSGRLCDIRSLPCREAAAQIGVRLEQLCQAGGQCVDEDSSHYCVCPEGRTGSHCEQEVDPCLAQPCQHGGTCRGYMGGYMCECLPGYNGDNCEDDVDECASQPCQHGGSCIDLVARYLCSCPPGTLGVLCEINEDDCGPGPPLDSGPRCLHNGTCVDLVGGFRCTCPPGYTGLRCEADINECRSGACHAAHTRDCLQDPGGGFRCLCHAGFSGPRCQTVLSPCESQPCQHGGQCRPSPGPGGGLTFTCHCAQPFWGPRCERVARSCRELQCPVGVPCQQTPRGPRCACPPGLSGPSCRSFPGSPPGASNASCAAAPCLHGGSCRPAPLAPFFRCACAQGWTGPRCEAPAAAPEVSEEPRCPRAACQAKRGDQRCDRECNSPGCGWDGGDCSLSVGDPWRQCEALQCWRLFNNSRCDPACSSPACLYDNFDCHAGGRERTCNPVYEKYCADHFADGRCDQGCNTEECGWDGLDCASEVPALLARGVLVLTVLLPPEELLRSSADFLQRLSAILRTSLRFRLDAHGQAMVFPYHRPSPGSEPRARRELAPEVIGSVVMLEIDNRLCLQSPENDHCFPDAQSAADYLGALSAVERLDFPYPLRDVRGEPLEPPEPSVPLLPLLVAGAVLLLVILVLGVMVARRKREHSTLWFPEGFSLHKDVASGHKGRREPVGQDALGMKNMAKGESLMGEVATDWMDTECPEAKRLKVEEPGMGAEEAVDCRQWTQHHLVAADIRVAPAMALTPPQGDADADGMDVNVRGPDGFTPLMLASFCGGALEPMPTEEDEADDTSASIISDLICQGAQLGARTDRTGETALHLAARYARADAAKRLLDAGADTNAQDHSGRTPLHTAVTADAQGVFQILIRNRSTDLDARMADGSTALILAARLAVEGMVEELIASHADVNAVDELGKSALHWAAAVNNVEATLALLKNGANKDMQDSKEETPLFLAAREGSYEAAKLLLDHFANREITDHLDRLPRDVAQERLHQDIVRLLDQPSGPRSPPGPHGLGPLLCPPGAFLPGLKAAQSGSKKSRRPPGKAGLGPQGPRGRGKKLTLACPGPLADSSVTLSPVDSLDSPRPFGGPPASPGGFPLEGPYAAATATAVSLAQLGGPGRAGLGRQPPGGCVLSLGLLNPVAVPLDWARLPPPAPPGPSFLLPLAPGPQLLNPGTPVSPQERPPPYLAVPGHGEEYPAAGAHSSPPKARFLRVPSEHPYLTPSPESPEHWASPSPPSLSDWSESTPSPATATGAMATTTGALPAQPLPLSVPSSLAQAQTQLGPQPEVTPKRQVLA
# [20] = probe aEGFR binding to arrayed compounds – biochemical, biotinylated probe, 635/667 nm fluorescence, primary screen (AID 1097); conditions: small-molecule microarray, higher = more signal;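 note: probe is a biotinylated anti-EGFR antibody binding compounds printed on slides; score combines fluorescence near 667 nm and signal to noise of each spot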
Compound,composite z-score [1],composite z-score [2],composite z-score [3],composite z-score [4],composite z-score [5],composite z-score [6],composite z-score [7],z-score [8],composite z-score [9],composite z-score [10],composite z-score [11],z-score [12],z-score [13],z-score [14],composite z-score [15],z-score [16],composite z-score [17],composite z-score [18],composite z-score [19],composite z-score [20]
CC(C)[Si]1(C(C)C)O[C@@H](c2ccccc2)c2cc(C3CC3)nc(-c3ccc(Oc4ccccc4)cc3)c21,0.0382,0.0357,-0.119,-0.772,-0.304,-0.46,-0.985,-0.895 (inactive),-0.148,-0.0074,-0.63,0.995 (inactive),-0.808 (inactive),1.21 (inactive),0.369,1.94 (inactive),-0.142,-0.101,-1.22,-0.169
C[C@H]1COC(=O)[C@@H]2CCCN2C(=O)[C@@H](C)COC(=O)[C@@H]2CCCN2C1=O,-0.295,0.491,-0.163,0.0646,0.415,-0.567,-0.436,-3.16 (inactive),-0.041,-0.134,-0.8,-0.173 (inactive),-0.649 (inactive),-1.65 (inactive),-0.863,0.493 (inactive),-0.175,0.381,-0.493,-0.071
C=C(/C(=C/C[C@@H](OC(=O)c1ccncc1)c1ccc(CO)o1)c1cnc2ccccc2c1)C(C)C,0.358,0.522,-0.0767,1.02,1.52,1.15,1.04,-0.493 (inactive),0.398,-0.0994,1.54,-0.0873 (inactive),-2.27 (inactive),-0.147 (inactive),1.1,1.23 (inactive),-0.0569,1.08,1.09,0.0009
Cc1ccc(S(=O)(=O)N[C@H]2COC(=O)CC=C[C@H](C)COC(=O)N[C@@H](C)C(=O)CC=C[C@@H]2C)cc1,-0.667,1.16,-0.22,0.168,-0.0113,-0.195,0.527,0.502 (inactive),0.0218,0.0053,0.67,-0.11 (inactive),-0.784 (inactive),0.978 (inactive),-0.866,0.12 (inactive),-0.215,1.18,0.354,0.0486
CCOC(=O)[C@H]1C/C=C/C[C@H](C(=O)OCC)C(=O)O[C@H]2[C@@H](OC)O[C@H](CO)[C@@H](OC(=O)Nc3ccc(Br)cc3)[C@@H]2OC1=O,0.762,0.475,-0.108,0.28,0.798,0.991,1.29,0.892 (inactive),0.449,-0.0613,1.54,0.343 (inactive),-2.37 (inactive),31.7 (active),2.93,2.91 (inactive),0.45,0.933,0.869,-0.121
C=C(CCCC)/C(=C/C[C@@H](OC(=O)c1ccncc1)c1ccc(CO)o1)c1cnc2ccccc2c1,-0.297,0.702,0.0263,1.08,1.59,0.786,0.743,-0.452 (inactive),0.972,0.224,1.54,0.396 (inactive),-2.43 (inactive),0.322 (inactive),2.54,1.25 (inactive),0.0561,1.64,1.02,0.0071
O=C(CS)NCCCCCNC(=O)[C@H]1C[C@H]2C(=O)N[C@@H](Cc3ccccc3)C(=O)N2[C@H]1c1ccc(O)cc1,0.593,0.395,-0.0176,0.645,1.02,0.541,1.23,0.658 (inactive),0.446,-0.0919,1.54,0.662 (inactive),-0.982 (inactive),1.86 (inactive),2.18,1.12 (inactive),-0.107,1.48,0.781,0.178
N#Cc1ccc(NN2C(C(O)CCc3ccccc3)C=CC3C(=O)N(c4ccccc4)C(=O)C32)cc1 (stereo not given),0.681,0.936,0.078,-0.0011,1.62,1.17,1,-1.22 (inactive),1.02,-0.177,0.212,-1.53 (inactive),0.222 (inactive),1.13 (inactive),3.01,-1.11 (inactive),0.25,-0.172,1.13,0.35
COc1ccc([C@H]2C[C@H]3C(Br)=C[C@]2(OC)C(=O)[C@]32CO2)cc1,-0.207,-0.187,-0.0563,1.02,-0.203,-0.228,-0.0338,0.926 (inactive),0.198,0.0722,-0.378,-0.714 (inactive),-3.14 (inactive),-0.577 (inactive),-0.288,-0.987 (inactive),-0.159,0.145,0.372,-0.151
CCOC(=O)C[C@H]1[C@H](OC(=O)c2cc3ccccc3oc2=O)[C@@H](NC(=O)C2CCCCC2)c2cc(OCCCO)ccc2N1C(=O)c1ccc2ccccc2n1,-0.662,0.0931,-0.179,0.414,0.432,0.295,0.675,-0.541 (inactive),0.33,-0.0645,1.06,0.152 (inactive),0.802 (inactive),1.29 (inactive),1.17,-0.865 (inactive),-0.124,0.87,1.02,-0.154
